Reference: the supplement of paper PMC3334620
The full ranking holds about 33,000 sequences; the median of “E-score (-0.5 to 0.5)” is about -0.016, and the highest 2% start at about 0.31. Only a selection was taken, and the highest values are over-represented in it overall.

These sequences were tested against Cst6 (UniProt P40535) (assay: PBM E-score (8-mer binding enrichment) (E-score (-0.5 to 0.5)); higher = stronger / more preferred TF binding). Conditions: protein concentration: 200 nM; construct: GST-DNA-binding domain.
Chain of UniProt P40535 (P40535 whole entry, the tested form may be a part): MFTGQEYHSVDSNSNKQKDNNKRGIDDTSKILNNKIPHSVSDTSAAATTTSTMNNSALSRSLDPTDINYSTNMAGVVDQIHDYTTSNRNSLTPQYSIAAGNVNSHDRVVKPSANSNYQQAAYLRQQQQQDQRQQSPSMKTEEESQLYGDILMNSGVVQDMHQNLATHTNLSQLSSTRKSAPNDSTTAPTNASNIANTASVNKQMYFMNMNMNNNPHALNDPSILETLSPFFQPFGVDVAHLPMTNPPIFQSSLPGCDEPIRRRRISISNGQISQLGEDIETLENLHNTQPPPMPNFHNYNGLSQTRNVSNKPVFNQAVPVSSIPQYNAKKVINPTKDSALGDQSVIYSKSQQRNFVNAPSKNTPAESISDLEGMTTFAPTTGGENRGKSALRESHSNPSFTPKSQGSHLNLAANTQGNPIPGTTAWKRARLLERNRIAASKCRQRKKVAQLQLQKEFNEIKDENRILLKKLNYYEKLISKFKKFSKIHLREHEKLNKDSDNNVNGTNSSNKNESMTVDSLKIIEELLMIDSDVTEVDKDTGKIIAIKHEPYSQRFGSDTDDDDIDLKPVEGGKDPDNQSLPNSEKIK
How it was run: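 Yeast transcription factors carrying a GST tag, as full-length proteins or DNA-binding domains, were produced by PURExpress in vitro transcription/translation. About 100-200 nM protein was applied to universal all-10-mer Agilent arrays, double-stranded by primer extension on fresh or once-stripped slides. Bound protein was detected with fluorescent anti-GST, and scans were normalised with masliner. The Universal PBM Analysis Suite gave each ungapped eight-base word, pooled with its reverse complement, an E-score, a modified Wilcoxon-Mann-Whitney statistic.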
CCGTAAGA was tested, and the “PBM E-score” value was -0.0536. In the case of CACGCCCA, the “PBM E-score” value is reported as -0.21. With ATAGTGAA the “PBM E-score” value was -0.00864. In the case of AGACGTAG, the “PBM E-score” value is reported as -0.133. CTGCGTCC was tested, and the “PBM E-score” value was -0.11. For ATGACATA, the “PBM E-score” value was 0.45. For AAGTGAGA, the “PBM E-score” value was 0.00703. With CGGAGAAA the “PBM E-score” value was -0.0341. With GGTCATCA the “PBM E-score” value was 0.247. In the case of ACTGGTGA, the “PBM E-score” value is reported as -0.0583. For CGCGTCAC, the “PBM E-score” value was 0.418. CTCCGTAA was tested, and the “PBM E-score” value was -0.0462. CGCTGACA was tested, and the “PBM E-score” value was 0.166. In the case of CTCATGAC, the “PBM E-score” value is reported as 0.335. In the case of AAATTCGT, the “PBM E-score” value is reported as 0.306. CACAGGAA was tested, and the “PBM E-score” value was -0.0714. CAATGATC was tested, and the “PBM E-score” value was 0.095. For AGCAGCTC, the “PBM E-score” value was -0.28. TATAATCA was tested, and the “PBM E-score” value was 0.308. With CATGTCAC the “PBM E-score” value was 0.36. For AATTATCT, the “PBM E-score” value was 0.161. In the case of AGGGGATG, the “PBM E-score” value is reported as -0.161. In the case of ACTGCAGA, the “PBM E-score” value is reported as -0.0111. In the case of AGCTGACG, the “PBM E-score” value is reported as 0.359. For CCGGTAGA, the “PBM E-score” value was -0.132. For GTCCCATA, the “PBM E-score” value was -0.14. In the case of AGTAACTG, the “PBM E-score” value is reported as 0.00693. For AAACTCAC, the “PBM E-score” value was 0.0463. With ACTGGTTA the “PBM E-score” value was 0.0197. With CCAGCTCC the “PBM E-score” value was -0.29. With AGGACGCA the “PBM E-score” value was -0.209. In the case of TCGTATCA, the “PBM E-score” value is reported as 0.127. With AATCATGG the “PBM E-score” value was 0.0769. In the case of GATTTCAA, the “PBM E-score” value is reported as -0.0222. For GGTAATTA, the “PBM E-score” value was 0.215. In the case of CTGACACA, the “PBM E-score” value is reported as 0.0411. In the case of CCAAGCCG, the “PBM E-score” value is reported as -0.182. With AATTACGC the “PBM E-score” value was 0.331. AAAGATGT was tested, and the “PBM E-score” value was 0.13. For CATAAGAA, the “PBM E-score” value was 0.342. With GCTACGTA the “PBM E-score” value was 0.213. For AAAGATCT, the “PBM E-score” value was -0.0274. With CGCGCGGA the “PBM E-score” value was 0.131. In the case of AGGCGGCA, the “PBM E-score” value is reported as 0.119. For CAGTAGAG, the “PBM E-score” value was -0.0984. AACGTTAC was tested, and the “PBM E-score” value was 0.137. CACGTCAA was tested, and the “PBM E-score” value was 0.366. With ATCAAGTC the “PBM E-score” value was 0.0221. For GGAGTTTA, the “PBM E-score” value was 0.00491. For GGGGAAAA, the “PBM E-score” value was -0.101. ACTGGGGG was tested, and the “PBM E-score” value was -0.426. With CTTACGTC the “PBM E-score” value was 0.421. AACAGAGG was tested, and the “PBM E-score” value was -0.0721. For GCTATATA, the “PBM E-score” value was 0.167. With GGACGTGA the “PBM E-score” value was -0.0809. TACGTAAA was tested, and the “PBM E-score” value was 0.42. With ACATGGGT the “PBM E-score” value was 0.00268. In the case of ACGTCATC, the “PBM E-score” value is reported as 0.497. With ATTCCATC the “PBM E-score” value was 0.199. With TCGTAACA the “PBM E-score” value was 0.129. In the case of AGGTCATC, the “PBM E-score” value is reported as 0.231. In the case of CGACATCC, the “PBM E-score” value is reported as -0.0566. In the case of ATGAAATA, the “PBM E-score” value is reported as 0.283. For AGGCGGCG, the “PBM E-score” value was 0.204. For ATTCAGTA, the “PBM E-score” value was 0.164. With ATAATCAA the “PBM E-score” value was 0.16. For ACGGCACT, the “PBM E-score” value was 0.352. With AAGATGAT the “PBM E-score” value was 0.229. AATTCAAA was tested, and the “PBM E-score” value was 0.23. In the case of GGTCAATA, the “PBM E-score” value is reported as 0.0678. CATCACTA was tested, and the “PBM E-score” value was 0.353. TCTTAAGA was tested, and the “PBM E-score” value was 0.0388. In the case of CATACGGA, the “PBM E-score” value is reported as 0.049. AACGTCAC was tested, and the “PBM E-score” value was 0.488. TAATGATA was tested, and the “PBM E-score” value was 0.387. In the case of CGGGCCGA, the “PBM E-score” value is reported as -0.167. CATTTAAA was tested, and the “PBM E-score” value was 0.279. In the case of GACACGCC, the “PBM E-score” value is reported as 0.0155. With CTCTTAAA the “PBM E-score” value was 0.112. For TCGGAAAA, the “PBM E-score” value was 0.113. With CTAATTTC the “PBM E-score” value was 0.128. For AGTATATC, the “PBM E-score” value was 0.0089. With AAATCCTA the “PBM E-score” value was 0.0429. GCGCGGCA was tested, and the “PBM E-score” value was 0.264. In the case of CGGATGTA, the “PBM E-score” value is reported as -0.0158. AGCCACAG was tested, and the “PBM E-score” value was -0.232. ACTATTGA was tested, and the “PBM E-score” value was 0.202. For AATACGTA, the “PBM E-score” value was 0.344. CCCGTCAG was tested, and the “PBM E-score” value was -0.282. For GCACGTTA, the “PBM E-score” value was 0.0802. In the case of GCATGACA, the “PBM E-score” value is reported as 0.288. ATTGGCGC was tested, and the “PBM E-score” value was 0.0493. With CGACGTCC the “PBM E-score” value was -0.0701. For ATTCGTCG, the “PBM E-score” value was 0.0126. In the case of GTGCGTAA, the “PBM E-score” value is reported as 0.192. For CATCATGG, the “PBM E-score” value was 0.249. For CCTAGCTA, the “PBM E-score” value was -0.162. For ATATTTAA, the “PBM E-score” value was 0.355. In the case of ACGGCATA, the “PBM E-score” value is reported as 0.245. AATGATGT was tested, and the “PBM E-score” value was 0.41. With GCTAATTA the “PBM E-score” value was 0.166. For CATTACGC, the “PBM E-score” value was 0.219. With GACCTAAC the “PBM E-score” value was 0.0894. With AAGCCTTA the “PBM E-score” value was -0.0547. In the case of TTACGAAA, the “PBM E-score” value is reported as 0.284. For ACCTCAGT, the “PBM E-score” value was 0.013. In the case of GAATGACA, the “PBM E-score” value is reported as 0.259. In the case of AGACCTAC, the “PBM E-score” value is reported as -0.227. In the case of ATGATAAA, the “PBM E-score” value is reported as 0.307. In the case of CAATATTA, the “PBM E-score” value is reported as 0.215. In the case of CAGATAAA, the “PBM E-score” value is reported as 0.051. In the case of GTTATGTA, the “PBM E-score” value is reported as 0.165. With ATACATAA the “PBM E-score” value was 0.258. With ATCAAACA the “PBM E-score” value was 0.107. For TCCGTAAA, the “PBM E-score” value was -0.0237. In the case of CTATGGCC, the “PBM E-score” value is reported as -0.271. ATTTAATA was tested, and the “PBM E-score” value was 0.338. With AATATGTA the “PBM E-score” value was 0.211. For ATATATTA, the “PBM E-score” value was 0.336. GTTCGTCA was tested, and the “PBM E-score” value was 0.269. In the case of AGGCTCGA, the “PBM E-score” value is reported as 0.0255. For ACGGCGTA, the “PBM E-score” value was 0.358. AAAGCGCT was tested, and the “PBM E-score” value was 0.183. In the case of AGGACTGG, the “PBM E-score” value is reported as -0.203. AAGTGACT was tested, and the “PBM E-score” value was 0.024. For CTGATGTA, the “PBM E-score” value was 0.326. AGAAATCG was tested, and the “PBM E-score” value was -0.0866. In the case of CCAAGGAG, the “PBM E-score” value is reported as -0.0523. In the case of ACTTCGTA, the “PBM E-score” value is reported as -0.0634. For GGGACGCA, the “PBM E-score” value was -0.173. For TGGGGAAA, the “PBM E-score” value was 0.0662. In the case of TAATTTAA, the “PBM E-score” value is reported as 0.287. In the case of GGAGGCGA, the “PBM E-score” value is reported as -0.154. With CTCTCGCC the “PBM E-score” value was -0.249. With AACAATAT the “PBM E-score” value was 0.37. In the case of GGCCGCTA, the “PBM E-score” value is reported as -0.232. In the case of TATGATGA, the “PBM E-score” value is reported as 0.337. In the case of GCAGTCGC, the “PBM E-score” value is reported as -0.0904. For TAACCTAA, the “PBM E-score” value was 0.158. In the case of CAGAACGG, the “PBM E-score” value is reported as -0.0224. With TCACCAAA the “PBM E-score” value was 0.326. AGCCAAAG was tested, and the “PBM E-score” value was -0.114. ACGGCGCG was tested, and the “PBM E-score” value was 0.381. CGTCGGAC was tested, and the “PBM E-score” value was -0.178. AGTACCTA was tested, and the “PBM E-score” value was 0.00893. In the case of AACTGATT, the “PBM E-score” value is reported as 0.0959. With CCTTATGA the “PBM E-score” value was 0.159. With CAAAGCTA the “PBM E-score” value was 0.0247. With CTTCCCAC the “PBM E-score” value was 0.0313. In the case of AATGATCT, the “PBM E-score” value is reported as 0.215. With CACGTCAG the “PBM E-score” value was 0.449. In the case of ATATAAAG, the “PBM E-score” value is reported as 0.17. For GCACTAAC, the “PBM E-score” value was -0.119. ATCCGTGA was tested, and the “PBM E-score” value was -0.0022. With TTAATTAA the “PBM E-score” value was 0.0995. For AATATTAC, the “PBM E-score” value was 0.241. For CGGATAAG, the “PBM E-score” value was -0.118. GTCACCAC was tested, and the “PBM E-score” value was 0.373. For GCGCCGCC, the “PBM E-score” value was 0.25. With TGCACCAA the “PBM E-score” value was -0.0568. With ACATCAGT the “PBM E-score” value was 0.218. In the case of ACGGCGTC, the “PBM E-score” value is reported as 0.347. With CTGGTGTC the “PBM E-score” value was -0.119. In the case of AGAAAAAT, the “PBM E-score” value is reported as 0.17. ATTATGAG was tested, and the “PBM E-score” value was 0.22. For GGTTCTAC, the “PBM E-score” value was -0.204. With ACACGTCG the “PBM E-score” value was -0.0793. For AAAAAAAG, the “PBM E-score” value was 0.211. For GAACGTAA, the “PBM E-score” value was 0.277. With GTCATTTA the “PBM E-score” value was 0.368. In the case of AATGAAAT, the “PBM E-score” value is reported as 0.37. For AATAATCA, the “PBM E-score” value was 0.209. In the case of GTAGGACA, the “PBM E-score” value is reported as -0.0243. TGACGACA was tested, and the “PBM E-score” value was 0.476. ACGTGACA was tested, and the “PBM E-score” value was 0.248.
